Test results: PubChem BioAssay AID504452 (The Scripps Research Institute Molecular Screening Center, 2011)
The source made the active and inactive calls. Rule as the data show it: active = activation above about 85%; inactive = the rest.

Biological target: Peroxisome proliferator-activated receptor gamma (Homo sapiens) (UniProt P37231)
Assay: partial agonism at human PPARgamma receptor – cell-based, luciferase reporter, luminescence, primary screen (AID 504452);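 also: Cos-1 cells carrying PPARgamma and a response element luciferase reporter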
Conditions: cell-based PPARg luciferase reporter, at 5 µM, stronger effect = higher value; activation (% of full agonist control): measured here: relative to full agonist control

Chain of Peroxisome proliferator-activated receptor gamma (Homo sapiens) (P37231 whole entry, looked up): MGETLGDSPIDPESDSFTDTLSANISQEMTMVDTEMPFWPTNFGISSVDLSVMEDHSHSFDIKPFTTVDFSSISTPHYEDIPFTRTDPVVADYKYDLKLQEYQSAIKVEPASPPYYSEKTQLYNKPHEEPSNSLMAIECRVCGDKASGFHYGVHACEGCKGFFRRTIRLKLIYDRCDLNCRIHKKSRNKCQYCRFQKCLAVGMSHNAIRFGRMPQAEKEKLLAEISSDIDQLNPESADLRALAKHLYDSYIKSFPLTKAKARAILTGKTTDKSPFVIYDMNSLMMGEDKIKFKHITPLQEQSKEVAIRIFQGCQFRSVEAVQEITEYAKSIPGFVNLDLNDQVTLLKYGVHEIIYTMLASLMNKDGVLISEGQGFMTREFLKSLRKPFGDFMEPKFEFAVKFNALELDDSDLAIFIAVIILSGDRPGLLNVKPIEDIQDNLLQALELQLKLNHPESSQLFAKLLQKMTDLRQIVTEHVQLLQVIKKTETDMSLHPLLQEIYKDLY

SMILES | activation (% of full agonist control) | activation (% of partial agonist control)
COc1ccccc1NC(=O)C(=O)c1cn(CC(=O)N2CCOCC2)c2ccccc12 | 42.3% | 93.5% (active)
O=C(C1CC(=O)N(c2ccc3c(c2)OCCO3)C1)N1CCN(c2ccccc2O)CC1 (configuration not stated) | 31.6% | 69.9% (inactive)
CN1C(=O)COc2ccc(C(=O)c3oc4ccccc4c3-c3cnc4c(c3)COc3ccccc3-4)cc21 | 8.28% | 18.3% (inactive)
O=C(Cc1c(C(=O)O)[nH]c2ccccc12)Nc1ccc2c(c1)OCO2 | 7.95% | 17.6% (inactive)
COc1ccc(C2C(C(=O)N3CCC(C(N)=O)CC3)CC(=O)N2c2ccc(OC)cc2)cc1 (configuration not stated) | 25.5% | 56.5% (inactive)
C[C@H](NC(=O)c1nc[nH]c1C(=O)N1CCc2ccccc2C1)C(=O)OCc1ccccc1 | 29.5% | 65.3% (inactive)
COC(=O)C1=CN(Cc2ccc(C)cc2)C=C(C(=O)OC)C1c1ccc(F)c(F)c1 | 36.2% | 80.2% (inactive)
CCOC(=O)N1CCN(C(=O)c2ccc(S(=O)(=O)c3ccc(C)cc3)c(NC(C)=O)c2)CC1 | 37.2% | 82.4% (inactive)
COc1ccc(C2CC(=O)N3CN(c4ccccc4F)CSC3=C2C#N)cc1OC (configuration not stated) | 29.2% | 64.7% (inactive)
CC(Oc1ccc(F)cc1)C(=O)Nc1ccc(N2CCOCC2)cc1N1CCOCC1 (configuration not stated) | 31.2% | 69.2% (inactive)
O=C(CN1c2cccc3cccc(c23)S1(=O)=O)N1CCN(c2ccc(F)cc2)CC1 | 34.1% | 75.5% (inactive)
CCN(CC)S(=O)(=O)c1ccc(N2CCOCC2)c(NC(=O)C(C)Oc2ccc(F)cc2)c1 (configuration not stated) | 29.3% | 64.8% (inactive)
Cc1ccc(/C(O)=C2/C(=O)C(=O)N(c3ccccn3)C2c2cccc([N+](=O)[O-])c2)cc1 (configuration not stated) | 34.1% | 75.6% (inactive)
COc1cc(C(CC(=O)Nc2cccc(C)n2)N2Cc3ccccc3C2=O)cc(OC)c1OC (configuration not stated) | 29.1% | 64.3% (inactive)
CCn1cc(C(=O)N2CCN(c3ccc(OC)cc3)CC2)c2cc(OC)c(OC)cc2c1=O | 27.6% | 61% (inactive)
O=C(Cn1c(=O)c(=O)n(Cc2ccccc2)c2ccc(Cl)cc21)Nc1cc(F)ccc1F | 28.4% | 62.9% (inactive)
COc1ccccc1N1C(=O)C2C(C(=O)c3ccccc3)=NN(c3ccc(C)cc3)C2C1=O (configuration not stated) | 47.8% | 106% (active)
COC(=O)C1=CN(Cc2ccccc2)C=C(C(=O)OC)C1c1ccc(OC)c(OC)c1 | 25.9% | 57.3% (inactive)
Cc1cc(N2C(=O)C(O)=C(C(=O)c3ccco3)C2c2cccc(Cl)c2)no1 (configuration not stated) | 25.2% | 55.9% (inactive)
COc1cc(C2/C(=C(/O)c3ccc(F)cc3)C(=O)C(=O)N2CCCC(=O)O)ccc1O (configuration not stated) | 37% | 82% (inactive)
COc1ccc(C=NNS(=O)(=O)c2ccc(F)cc2)cc1COc1cc(F)ccc1[N+](=O)[O-] | 42.9% | 95% (active)
O=C(O)COc1ccccc1/C=C1\SC(=S)N(NC(=O)c2ccccc2O)C1=O | 41.4% | 91.7% (active)
Cc1cccn2c(=O)c(/C=C(\C#N)C(=O)NC3CCS(=O)(=O)C3)c(Oc3ccc(F)cc3)nc12 (configuration not stated) | 34.6% | 76.7% (inactive)
COc1ccc(-c2cc(C(=O)NC(C)c3ccccn3)c3ccccc3n2)cc1OC (configuration not stated) | 40.7% | 90.2% (active)

SMILES | activation (% of full agonist control) | activation (% of partial agonist control)
Cc1ccc2[nH]c(=O)c(CN(Cc3cccs3)Cc3nnnn3CC3CCCO3)cc2c1 (configuration not stated) | 44.1% | 97.6% (active)
Cc1c(CNCCC2=CCCCC2)c(C(=O)O)c(C)n1Cc1ccccc1 | 10% | 22.2% (inactive)
Cc1cc(C(=O)CN2C(=O)C(=O)N(Cc3ccccc3)C2=O)c(C)n1Cc1ccc(F)cc1 | 38% | 84.1% (inactive)
O=C(C1=C(O)C(=O)N(c2nc3ccc(Cl)cc3s2)C1c1ccco1)c1ccco1 (configuration not stated) | 42.1% | 93.2% (active)
O=C(Cc1cccc(C(F)(F)F)c1)Nc1cc(S(=O)(=O)N2CCOCC2)ccc1N1CCCC1 | 31.4% | 69.5% (inactive)
CC(Oc1cccc(Cl)c1)C(=O)Nc1ccc(N2CCOCC2)cc1N1CCOCC1 (configuration not stated) | 33.2% | 73.5% (inactive)
O=[N+]([O-])c1cc(S(=O)(=O)Nc2cccc(C(F)(F)F)c2)ccc1-n1nnc2ccccc21 | 34.2% | 75.8% (inactive)
COc1ccc(CN(C)C(=O)[C@H](Cc2ccccc2)NC(=O)c2ccco2)c(OC)c1 | 32.8% | 72.7% (inactive)
COc1cc(CN2CCCC(N3CCN(c4ccc(F)cc4)CC3)C2)ccc1F (configuration not stated) | 31.2% | 69% (inactive)
O=C(NCCc1c[nH]c2ccccc12)N[C@@H](Cc1ccccc1)C(=O)O | 33.3% | 73.7% (inactive)
O=C(c1cc2n(n1)C(C(F)(F)F)CC(c1ccco1)N2)N1CCc2ccccc2C1 (configuration not stated) | 37.2% | 82.3% (inactive)
Cc1cccc(NC(=O)CN2C(=O)N/C(=C/c3ccc(-c4cccc(C(=O)O)c4C)o3)C2=O)c1 | 34.1% | 75.5% (inactive)
COC(=O)C1=CN(Cc2ccc(F)cc2)C=C(C(=O)OC)C1c1ccc(O)c(OC)c1 | 26.8% | 59.4% (inactive)
O=C(O)CC(NC(=O)C(c1ccccc1)c1ccccc1)c1ccc(F)cc1 (configuration not stated) | 27.7% | 61.3% (inactive)
CCOc1cc(N2CCOCC2)c(OCC)cc1NC(=O)c1oc2ccccc2c1C | 29.4% | 65.1% (inactive)
CCOc1cc(N2CCOCC2)c(OCC)cc1NC(=O)c1ccc2ccccc2n1 | 46.5% | 103% (active)
COc1ccc(CN(Cc2ccccn2)C(=O)CN2C(=O)C(C)Oc3ccccc32)cc1 (configuration not stated) | 38.6% | 85.4% (active)
O=C(COc1cc(F)ccc1[N+](=O)[O-])N1N=C(c2cccs2)CC1c1ccco1 (configuration not stated) | 35.6% | 78.9% (inactive)
COc1cccc(C2/C(=C(/O)c3ccccc3)C(=O)C(=O)N2Cc2ccco2)c1 (configuration not stated) | 35.3% | 78.2% (inactive)
CCOC(=O)/C=c1\s/c(=C\c2ccc3cc(OC)ccc3c2)c(=O)n1CC(=O)NCC1CCCO1 (configuration not stated) | 28.6% | 63.3% (inactive)
O=c1c2cn(Cc3ccc(F)cc3)c3ccc(F)cc3c-2nn1Cc1ccc(F)cc1 | 48.9% | 108% (active)
COc1cccc(NS(=O)(=O)c2ccc3c(c2)C2C=CCC2C(c2ccc(C(=O)O)cc2)N3)c1 (configuration not stated) | 32.7% | 72.4% (inactive)
CC(=O)c1ccc(N2CCN(C(=O)C3CCCN(S(=O)(=O)c4cnc[nH]4)C3)CC2)cc1 (configuration not stated) | 25.1% | 55.5% (inactive)
O=c1[nH]c2cc3c(cc2cc1CN(CCN1CCOCC1)C(=S)NCC1CCCO1)OCO3 (configuration not stated) | 26.6% | 59% (inactive)

SMILES | activation (% of full agonist control) | activation (% of partial agonist control)
O=C(NC(Cc1c[nH]c2ccccc12)C(=O)O)/C(=C/c1ccc(F)cc1)NC(=O)c1ccccc1 (configuration not stated) | 32.2% | 71.2% (inactive)
COC(=O)c1ccc(NC(=O)C(=O)c2cn(CC(=O)N3CCOCC3)c3ccccc23)cc1 | 32.1% | 71.1% (inactive)
O=C(CCCCCNC(=O)N1CCn2c1nc1ccccc12)N[C@@H](Cc1ccccc1)C(=O)O | 32.6% | 72.2% (inactive)
CCOc1cccc(/C(O)=C2/C(=O)C(=O)N(Cc3cccnc3)C2c2ccco2)c1 (configuration not stated) | 30.8% | 68.2% (inactive)
O=C(O)c1ccc(N2C(=O)CC(SC(=Nc3ccccc3)Nc3ccccc3)C2=O)cc1 (configuration not stated) | 38.3% | 84.7% (inactive)
O=C(C1=C(O)C(=O)N(CCN2CCOCC2)C1c1ccc(Cl)cc1)c1cc2ccccc2o1 (configuration not stated) | 37.3% | 82.6% (inactive)
COc1ccc(O)c(C(=O)c2cc(C#N)c(=O)n(CC3CCCO3)c2)c1 (configuration not stated) | 38.1% | 84.3% (inactive)
O=C1C(=O)N(Cc2ccccc2)C(c2cccc(O)c2)/C1=C(\O)c1ccc2c(c1)OCCO2 (configuration not stated) | 25.6% | 56.7% (inactive)
O=C(c1ccc(F)cc1)c1cn(Cc2ccc(F)cc2)c2cc3c(cc2c1=O)OCCO3 | 37.8% | 83.8% (inactive)
O=C(NCCCn1ccnc1)C(=O)NCC(c1ccco1)N1CCN(c2ccccc2)CC1 (configuration not stated) | 28.4% | 62.9% (inactive)
Cc1cccc(NC(=O)CSc2nc(=O)n(CCN3CCOCC3)c3c2CCCC3)c1C | 33.1% | 73.2% (inactive)
Cc1ccc(-c2nnc(Nc3ccc(O)cc3)c3ccccc23)cc1S(=O)(=O)NCCO | 41.1% | 91% (active)
O=S(=O)(NCC(c1ccco1)N1CCc2ccccc2C1)c1ccc(F)cc1 (configuration not stated) | 29.9% | 66.1% (inactive)
COc1ccc(C)c2sc(N(CCCN(C)C)C(=O)CS(=O)(=O)c3ccc(F)cc3)nc12 | 31.2% | 69.1% (inactive)
CCN(C(=O)CSc1nnc(-c2ccc(F)cc2)c2ccccc12)C1CCS(=O)(=O)C1 (configuration not stated) | 34.5% | 76.4% (inactive)
O=C(c1nc2ccccn2c1CN1CCCC(O)C1)N1CCN(C2CCCCC2)CC1 (configuration not stated) | 46.4% | 103% (active)
O=S(=O)(NCC(c1ccc2c(c1)OCO2)N1CCOCC1)c1ccc(F)cc1 (configuration not stated) | 35.4% | 78.4% (inactive)
COc1ccc(NC(=O)C(=O)c2cn(CC(=O)N3CCCC3)c3ccccc23)c(OC)c1 | 32.9% | 72.7% (inactive)
O=C(Cn1c(=O)c(=O)n(Cc2ccccc2)c2ccc(Cl)cc21)NCC1CCCO1 (configuration not stated) | 31.1% | 68.9% (inactive)
O=C(CNC(=O)c1nc[nH]c1C(=O)N1CCc2ccccc2C1)OCc1ccccc1 | 40.3% | 89.3% (active)
COc1ccc(/C=C(\NC(=O)c2ccco2)C(=O)NC(Cc2ccccc2)C(=O)O)cc1 (configuration not stated) | 31.3% | 69.3% (inactive)
O=C(N[C@@H]1CCC(=O)N(CC[C@H](Oc2ccccc2)c2ccccc2)CC1)OCc1ccccc1 | 28.1% | 62.1% (inactive)
CN(C(=O)CS(=O)(=O)c1cn(CC(=O)N2CCCC2)c2ccccc12)c1ccccc1 | 24.5% | 54.2% (inactive)
